This is one part of a sample in which hits are shown more often than they occur.
AMA1-RON2 inh = AMA1-RON2 (P. falciparum) interaction inhibition | AlphaScreen AMA1-biotinylated RON2 peptide binding | Potency, µM (titrated, usually from 58.2 µM), hits mostly inhibitors | 360,000 tested, 0.2% active | AID 720542; note: nearly all actives have a fitted effect of over 45% in size
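AMA1 (3D7) with his tag at 25 nM final met compounds first, then biotinylated RON2 peptide at 25 nM; detection used donor plus acceptor beads, 10 µg/mL apiece, read by AlphaScreen after 30 min at room temperature.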
Cycloheximide cs = counter-screen for Shiga toxin inhibitors: cycloheximide protein synthesis inhibition. cell reporter, cycloheximide protein synthesis inhibition counterscreen. 300,000 tested, 12% active. AID 2314. max response, %; in the data active = max response mostly above about 13%, no sharp cut-off; inactive = mostly below about 14%; note: read at 38.3 µM for the half of the compounds with a filed dose
SARS PLP yeast = SARS-CoV PLP inhibition in yeast; S. cerevisiae expressing SARS-CoV PLpro, growth rescue; AID 485353; 330,000 tested, 0.19% active; Potency, µM (top dose mostly 32.9 µM), most hits filed as activators; calls by dose curve; note: nearly all actives have a fitted effect of over 55% in size
AmpC no deterg = blocks E. coli AmpC beta-lactamase in detergent-free assay | P00811 | AmpC nitrocefin hydrolysis, absorbance 480 nm, 0.0001% Triton | Potency, µM (series often up to 57.1 µM), hits mostly inhibitors | 330,000 tested, 0.52% active | AID 485341; note: nearly all actives have a fitted effect of over 20% in size
Target sequence (P00811 whole entry, looked up): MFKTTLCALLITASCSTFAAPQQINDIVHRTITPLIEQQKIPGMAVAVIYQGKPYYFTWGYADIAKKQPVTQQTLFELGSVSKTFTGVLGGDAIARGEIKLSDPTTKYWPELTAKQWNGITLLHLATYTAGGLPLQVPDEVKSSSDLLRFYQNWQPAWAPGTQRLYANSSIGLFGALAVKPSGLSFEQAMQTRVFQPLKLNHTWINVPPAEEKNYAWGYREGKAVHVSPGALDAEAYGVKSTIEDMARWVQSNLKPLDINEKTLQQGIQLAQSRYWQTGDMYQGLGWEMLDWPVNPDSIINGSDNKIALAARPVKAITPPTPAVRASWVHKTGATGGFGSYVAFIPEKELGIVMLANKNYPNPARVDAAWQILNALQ
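20 mM phosphate pH 7.0 + 0.01% (detergent screen) or 0.0001% Triton X-100; 5.3 nM AmpC reagent; cpd preinc 15 min RT; nitrocefin (800 uM stock) to start; A480 q20 s × 4 min; Activity was normalised to no-enzyme and no-compound control wells.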
AmpC detergent = AmpC beta-lactamase inhibition with detergent present | P00811 | AmpC hydrolysis of nitrocefin, absorbance 480 nm, 0.01% Triton | Potency, µM (doses to about 114 µM), usual class: inhibitors | 370,000 tested, 0.041% active; note: nearly all actives have a fitted effect of over 25% in size
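AmpC (5.3 nM in the dispensed reagent) in 20 mM phosphate pH 7.0 with 0.01% (detergent screen) or 0.0001% Triton X-100 was preincubated with compounds for 15 min at room temperature. Nitrocefin was then added from an 800 uM solution, and hydrolysis was followed at 480 nm.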
Shiga toxin inh = Shiga toxin inhibition. inhibition, % at 38.7 µM. 290,000 tested, 9.2% active. Vero cells, Shiga toxin protein synthesis inhibition reporter; in the data active = inhibition mostly above about 28%, no sharp cut-off; inactive = mostly below about 43%
Of the large screens only hits and unclear results are named; the others gave an inactive call. Unless noted, calls come from the whole dose curve; as a rule, active = well fitted curve in the direction sought with a large enough effect; inconclusive = small, poorly fitted or top-dose-only effect, or another doubt; inactive = no such curve, though single readings can be large; an effect the other way counts as inactive or inconclusive.

O=C(CSC(=S)N1CCSCC1)c1ccccc1	Cycloheximide cs 27, Shiga toxin inh 93
CC(C)N=c1scc(-c2cccs2)n1/N=C/c1ccc(O)c(O)c1O	Cycloheximide cs 16, Shiga toxin inh 60
Cc1ccc(C(=O)NNC(=O)c2ccccc2)cc1S(=O)(=O)N1CCCCC1	none (no result: Cycloheximide cs, Shiga toxin inh)
COc1ccc(NC(=O)NCc2ccccn2)cc1OC	none
C#CCn1cnc2c(oc3ccccc32)c1=O	Cycloheximide cs 34
C/C(=N\NC(=O)c1cccnc1)c1c(O)cc(C)oc1=O	Cycloheximide cs 21, AmpC detergent inconclusive, Shiga toxin inh 34
O=C(CC1CCCCC1)NCc1ccc(Cl)cc1	Cycloheximide cs 27, AmpC detergent inconclusive (no result: Shiga toxin inh)
C#CCNC(=O)C1=C[C@H](c2ccc3c(c2)OCO3)C[C@H](OCCCCO)O1	none (no result: Cycloheximide cs, SARS PLP yeast, AmpC no deterg, AmpC detergent, Shiga toxin inh)
Nc1cc(N)nc(SCC(=O)Nc2ccc3c(c2)OCO3)n1	none
CN1CCN(C(CNC(=O)Nc2ccc(Cl)cc2)c2ccc(F)cc2)CC1 (configuration not stated)	AmpC detergent inconclusive
Cn1cnnc1SCC(=O)Nc1ccc2nc(SCc3ccccc3)sc2c1	Cycloheximide cs 90, Shiga toxin inh 101
NC(=O)C1=C[C@H](c2ccc3c(c2)OCO3)C[C@H](OCc2ccc(CO)cc2)O1	Cycloheximide cs 43, Shiga toxin inh 49
CC(C)C[C@H]1COCCS(=O)(=O)N1Cc1cccc(C(F)(F)F)c1	none (no result: Cycloheximide cs, SARS PLP yeast, AmpC no deterg, AmpC detergent, Shiga toxin inh)
CCOc1ccc(-c2ccc(SCC)nn2)cc1	Cycloheximide cs 29, Shiga toxin inh 75
CS(=O)(=O)Oc1ccc2c(c1)O/C(=C\c1cccc([N+](=O)[O-])c1)C2=O	none
O=C(Nc1ccc(N2CCOCC2)c(Cl)c1)c1ccco1	Cycloheximide cs 34, AmpC detergent inconclusive
COc1cc(OC)c(NS(=O)(=O)c2ccc3c(c2)NC(=O)CCS3)cc1Cl	none (no result: AMA1-RON2 inh, Cycloheximide cs, SARS PLP yeast, AmpC no deterg, Shiga toxin inh)
Cc1cc2ccccc2c(=O)[nH]1	none
CC(=O)Nc1ccc(S(=O)(=O)Oc2ccc3c(c2)C(C)=CC(C)(C)N3)cc1	Cycloheximide cs 16 (no result: AMA1-RON2 inh)
COc1ccc(OC)c(-c2cc(C(=O)N3CCc4ccccc4C3)no2)c1	AmpC detergent inconclusive
CCOC(C(=O)OCCCN(CC)CC)(c1ccccc1)c1ccccc1	none
COc1cccc(-c2nc(-c3ccccc3)c(-c3ccccc3)[nH]2)c1OCC(=O)O	AmpC detergent inconclusive
CC(C)C(=O)NC(c1ccccc1Cl)c1c(O)ccc2ccccc12 (configuration not stated)	none
Cc1ccccc1C(=O)Nc1c(C(=O)N2CCN(C)CC2)cnn1-c1ccccc1	none (no result: Cycloheximide cs, SARS PLP yeast, AmpC no deterg, AmpC detergent, Shiga toxin inh)
COC(=O)C1=C(CSc2nnnn2C)NC(=O)NC1c1cc(C)ccc1C (configuration not stated)	none
COCCNC(=S)N1CCN(c2nc(-c3ccc(F)cc3)cs2)CC1	Cycloheximide cs 12
CN(c1ccc(C(=O)NCCSC(C)(C)C)cc1)S(C)(=O)=O	Cycloheximide cs 37, Shiga toxin inh 140
Cc1cccc(N2C(=O)C3C4C=CC(CC4)C3C2=O)c1 (configuration not stated)	none
COc1ccccc1Cn1c(=S)[nH]c2cc(C(=O)NCCN(C)C)ccc2c1=O	none
N#CCCN(Cc1ccccc1)C(=O)c1cccs1	none
CN(C)c1ccc(-c2nnn(CC(=O)NCc3ccc4c(c3)OCO4)n2)cc1	Cycloheximide cs 28
COc1cc2c(cc1NC(=O)C(C)NCc1ccccc1)oc1ccccc12 (configuration not stated)	Cycloheximide cs 63.6, Shiga toxin inh 76.4
O=C(Cc1ccccc1)NCC(=O)OCc1ccccc1F	none
COc1ccc(NC(=O)CN2CCN(C3c4ccccc4-c4ccccc43)CC2)cc1	Cycloheximide cs 57, AmpC detergent inconclusive, Shiga toxin inh 42
O=C(CNC(=O)c1ccc([N+](=O)[O-])cc1)c1ccccc1	Cycloheximide cs 46, Shiga toxin inh 95
Cc1ccc(C)c(NC(=O)c2ccccc2O)c1	Cycloheximide cs 22, AmpC detergent inconclusive
CC(C)OC(=O)CC(=O)CSc1nc2c(cc1C#N)CCCCCC2	none
O=C(O)COc1ccc(/C=C/C(=O)c2ccc3ccccc3c2)cc1	none
Cc1ccc(OC(=O)c2oc3ccc(F)cc3c2C)c(C)c1	Cycloheximide cs 35
C=CCSc1nc2ccccc2n1C(=O)/C=C/c1cc(OC)c(OC)c(OC)c1	Cycloheximide cs 49, Shiga toxin inh 111
CN1CCN(C(c2ccccn2)c2cc(Cl)c3cccnc3c2O)CC1 (configuration not stated)	none
CCCCCCn1c(=O)n2n(c1=O)C[C@]1(OC(=O)Nc3cccs3)CN(S(=O)(=O)c3ccc(C)cc3)C[C@]1(O)C2	none (no result: Cycloheximide cs, SARS PLP yeast, AmpC no deterg, AmpC detergent, Shiga toxin inh)
Cc1cccc(NC(=O)CSc2cccc3cccnc23)c1C	AmpC detergent inconclusive (no result: Shiga toxin inh)
c1ccc(NCCSc2nc3ccccc3s2)cc1	none (no result: Cycloheximide cs, SARS PLP yeast, AmpC no deterg, AmpC detergent, Shiga toxin inh)
Cc1c(NC(=O)c2ccc(N3C(=O)C4C5C=CC(C5)C4C3=O)cc2)c(=O)n(-c2ccccc2)n1C (configuration not stated)	none
CN(C(=O)COC(=O)c1ccc(Cl)cc1N)C1CCCCC1	Cycloheximide cs 21
Fc1ccc(/C=N\Nc2cccc(F)c2)cc1	none
C=CCn1cc(C(=O)c2cc(Br)ccc2O)cc(C#N)c1=O	none
Cc1c(C(=O)NCc2ccccc2Cl)sc2nc(-c3ccc(F)cc3)cn12	none (no result: AMA1-RON2 inh, Cycloheximide cs, SARS PLP yeast, AmpC no deterg, Shiga toxin inh)
O=C(NC(=S)NC(CO)Cc1ccccc1)c1ccc(F)cc1 (configuration not stated)	Cycloheximide cs 19, Shiga toxin inh 51
Cc1ccc(NC(=O)NCc2ccccn2)cc1	Cycloheximide cs 35, Shiga toxin inh 75
CCc1ccc(N(C(=O)c2csnn2)C(C(=O)NC(C)(C)C)c2ccccn2)cc1 (configuration not stated)	Cycloheximide cs 29, Shiga toxin inh 76
O=C(CCc1nnc(Cc2ccc3c(c2)OCO3)o1)NC(c1ccccn1)C(F)(F)F (configuration not stated)	none
C(=N\Nc1nc2ccccc2[nH]1)/c1cccc2cccnc12	Cycloheximide cs 47, Shiga toxin inh 79
COc1cccc(NC(=O)CNC(=O)Cn2cnc3sc4c(c3c2=O)CCCC4)c1	none
Cc1nn(-c2cccc(Cl)c2)c(Cl)c1/C=N/NC(=O)c1cccs1	Cycloheximide cs 29, Shiga toxin inh 58
CC1CCCN(C(=O)c2cc3ccc4cccnc4c3[nH]2)C1 (configuration not stated)	none (no result: AMA1-RON2 inh, Cycloheximide cs, SARS PLP yeast, AmpC no deterg, Shiga toxin inh)
COc1cccc(/C=N/NC(=O)CSc2cccc3cccnc23)c1	none
CCN1CCN(c2ccc(Cl)cc2NC(=O)c2ccc(-n3nc(C)cc3C)cc2)CC1	none (no result: Cycloheximide cs, Shiga toxin inh)
O=c1c2ccccc2c(-c2ccc(Cl)cc2)nn1-c1ccccc1	none
CC[C@H](C)[C@H](NC(=O)[C@H](CO)NC(=O)[C@H](CC(C)C)NC(=O)[C@H](CO)NC(=O)[C@@H]1CCCN1C(=O)[C@H](CC(N)=O)NC(=O)[C@@H](N)CC(=O)O)C(=O)N[C@@H](CC(=O)O)C(=O)N[C@@H](CC(C)C)C(=O)N[C@H](C(=O)N[C@@H](Cc1ccccc1)C(=O)N[C@@H](Cc1cnc[nH]1)C(=O)N[C@@H](CC(C)C)C(=O)N[C@@H](CC(C)C)C(=O)N[C@@H](CCCNC(=N)N)C(=O)N[C@H](C(=O)N[C@@H](CC(C)C)C(=O)N[C@@H](CC(C)C)C(=O)N[C@@H](CCC(=O)O)C(=O)N[C@@H](CC(C)C)C(=O)N[C@@H](C)C(=O)N[C@@H](CCCNC(=N)N)C(=O)N[C@H](C(=O)N[C@@H](CCC(N)=O)C(=O)N[C@@H](CO)C(=O)N[C@@H](CCC(N)=O)C(=O)N[C@@H](CCCNC(=N)N)C(=O)N[C@@H](CCC(=O)O)C(=O)N[C@@H](CCCNC(=N)N)C(=O)N[C@@H](C)C(=O)N[C@@H](CCC(=O)O)C(=O)N[C@@H](CCC(N)=O)C(=O)N[C@@H](CC(N)=O)C(=O)N[C@@H](CCCNC(=N)N)C(=O)N[C@H](C(=O)N[C@H](C(=O)N[C@@H](Cc1ccccc1)C(=O)N[C@@H](CC(=O)O)C(=O)N[C@@H](CO)C(=O)N[C@H](C(N)=O)C(C)C)[C@@H](C)CC)[C@@H](C)CC)[C@@H](C)O)[C@@H](C)O)[C@@H](C)O	Shiga toxin inh 17 (no result: AMA1-RON2 inh, SARS PLP yeast, AmpC no deterg, AmpC detergent)
C=C(C)CSc1nnc([C@@H]2CCCN2)o1	none
Cc1ccc2sc(NC(=O)C3CC3)nc2c1C	Cycloheximide cs 36, Shiga toxin inh 63
CC(C)c1ccc(N(CC(=O)NCCSC(C)(C)C)S(C)(=O)=O)cc1	Cycloheximide cs 31

Compound activity: PubChem, National Center for Advancing Translational Sciences (NCATS)
